# Data from the supplement of paper PMC12067093, “Discovery and optimisation of a covalent ligand for TRIM25 and its application to targeted protein ubiquitination” (Chemical Science, 2025).
# The full data set covers some 21,000 targets. This sample favours those with the largest changes.
# Compound: CC1Cc2ccccc2N1C(=O)C1CCCN(C1)C(=O)CCl (mixture of isomers) [TRIM25 ligand 11 (diastereomer mixture)]
# Experiment: probe-labelled cysteine peptide fold change vs DMSO (competition) (log2 fold change); higher = less target engagement (more negative = stronger competition)
# Conditions: 10 µM; THP-1; incubation time: 4 h
# 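Note: competitive chemoproteomic profiling in live THP-1 cells with an iodoacetamide desthiobiotin (IA-DTB) probe, comparing probe-labelled peptide intensities in compound-treated cells against DMSO-treated controls.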
# Chain of UniProt Q99729 (Q99729 whole entry): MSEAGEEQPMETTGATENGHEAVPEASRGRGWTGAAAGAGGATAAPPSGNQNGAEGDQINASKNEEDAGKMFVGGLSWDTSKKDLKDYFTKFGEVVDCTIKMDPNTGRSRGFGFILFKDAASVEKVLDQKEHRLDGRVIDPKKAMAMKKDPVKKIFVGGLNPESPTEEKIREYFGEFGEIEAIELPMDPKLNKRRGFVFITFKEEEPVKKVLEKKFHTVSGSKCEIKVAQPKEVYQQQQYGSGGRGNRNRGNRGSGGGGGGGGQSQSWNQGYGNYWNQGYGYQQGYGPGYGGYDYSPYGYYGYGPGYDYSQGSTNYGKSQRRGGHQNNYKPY
# Chain of UniProt P34932 (P34932 whole entry, looked up): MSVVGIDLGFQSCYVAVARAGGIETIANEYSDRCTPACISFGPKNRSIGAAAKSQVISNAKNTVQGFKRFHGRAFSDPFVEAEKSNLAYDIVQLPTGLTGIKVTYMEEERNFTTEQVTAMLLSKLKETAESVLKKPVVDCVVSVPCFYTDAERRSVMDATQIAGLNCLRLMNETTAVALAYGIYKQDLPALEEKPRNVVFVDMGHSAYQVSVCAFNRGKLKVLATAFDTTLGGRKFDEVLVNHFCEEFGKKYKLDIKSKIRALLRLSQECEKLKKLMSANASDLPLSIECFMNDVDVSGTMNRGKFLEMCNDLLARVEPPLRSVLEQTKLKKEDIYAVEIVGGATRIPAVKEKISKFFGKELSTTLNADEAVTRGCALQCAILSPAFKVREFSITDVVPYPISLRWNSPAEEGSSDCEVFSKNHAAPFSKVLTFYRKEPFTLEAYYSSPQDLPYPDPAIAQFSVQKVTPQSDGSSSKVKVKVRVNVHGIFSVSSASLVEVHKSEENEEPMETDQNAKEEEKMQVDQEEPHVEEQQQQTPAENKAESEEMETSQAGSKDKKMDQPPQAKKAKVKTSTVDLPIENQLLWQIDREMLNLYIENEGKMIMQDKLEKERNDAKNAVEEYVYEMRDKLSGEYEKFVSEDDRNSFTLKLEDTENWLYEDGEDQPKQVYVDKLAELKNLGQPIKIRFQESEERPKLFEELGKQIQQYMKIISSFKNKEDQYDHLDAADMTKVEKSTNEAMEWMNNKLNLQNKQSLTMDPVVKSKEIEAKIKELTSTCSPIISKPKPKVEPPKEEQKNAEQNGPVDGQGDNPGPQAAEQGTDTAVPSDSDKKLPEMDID
# Chain of UniProt P48506 (P48506 whole entry, looked up): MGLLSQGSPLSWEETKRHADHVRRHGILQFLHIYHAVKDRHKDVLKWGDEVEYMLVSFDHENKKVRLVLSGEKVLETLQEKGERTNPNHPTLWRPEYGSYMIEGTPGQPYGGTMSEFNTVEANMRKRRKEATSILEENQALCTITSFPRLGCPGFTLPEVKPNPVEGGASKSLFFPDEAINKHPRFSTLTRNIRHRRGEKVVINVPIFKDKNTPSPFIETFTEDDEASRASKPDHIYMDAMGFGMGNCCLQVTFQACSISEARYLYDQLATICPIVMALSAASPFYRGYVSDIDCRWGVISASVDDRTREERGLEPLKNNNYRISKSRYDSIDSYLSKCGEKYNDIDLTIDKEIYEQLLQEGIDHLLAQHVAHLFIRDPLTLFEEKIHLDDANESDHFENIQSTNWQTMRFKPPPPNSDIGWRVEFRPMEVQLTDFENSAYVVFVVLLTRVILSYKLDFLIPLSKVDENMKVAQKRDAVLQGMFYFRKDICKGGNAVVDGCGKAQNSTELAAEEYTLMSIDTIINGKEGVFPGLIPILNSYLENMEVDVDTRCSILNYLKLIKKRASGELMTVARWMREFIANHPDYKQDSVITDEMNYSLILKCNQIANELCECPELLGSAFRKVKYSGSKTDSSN
# Chain of UniProt Q14C86 (Q14C86 whole entry, looked up): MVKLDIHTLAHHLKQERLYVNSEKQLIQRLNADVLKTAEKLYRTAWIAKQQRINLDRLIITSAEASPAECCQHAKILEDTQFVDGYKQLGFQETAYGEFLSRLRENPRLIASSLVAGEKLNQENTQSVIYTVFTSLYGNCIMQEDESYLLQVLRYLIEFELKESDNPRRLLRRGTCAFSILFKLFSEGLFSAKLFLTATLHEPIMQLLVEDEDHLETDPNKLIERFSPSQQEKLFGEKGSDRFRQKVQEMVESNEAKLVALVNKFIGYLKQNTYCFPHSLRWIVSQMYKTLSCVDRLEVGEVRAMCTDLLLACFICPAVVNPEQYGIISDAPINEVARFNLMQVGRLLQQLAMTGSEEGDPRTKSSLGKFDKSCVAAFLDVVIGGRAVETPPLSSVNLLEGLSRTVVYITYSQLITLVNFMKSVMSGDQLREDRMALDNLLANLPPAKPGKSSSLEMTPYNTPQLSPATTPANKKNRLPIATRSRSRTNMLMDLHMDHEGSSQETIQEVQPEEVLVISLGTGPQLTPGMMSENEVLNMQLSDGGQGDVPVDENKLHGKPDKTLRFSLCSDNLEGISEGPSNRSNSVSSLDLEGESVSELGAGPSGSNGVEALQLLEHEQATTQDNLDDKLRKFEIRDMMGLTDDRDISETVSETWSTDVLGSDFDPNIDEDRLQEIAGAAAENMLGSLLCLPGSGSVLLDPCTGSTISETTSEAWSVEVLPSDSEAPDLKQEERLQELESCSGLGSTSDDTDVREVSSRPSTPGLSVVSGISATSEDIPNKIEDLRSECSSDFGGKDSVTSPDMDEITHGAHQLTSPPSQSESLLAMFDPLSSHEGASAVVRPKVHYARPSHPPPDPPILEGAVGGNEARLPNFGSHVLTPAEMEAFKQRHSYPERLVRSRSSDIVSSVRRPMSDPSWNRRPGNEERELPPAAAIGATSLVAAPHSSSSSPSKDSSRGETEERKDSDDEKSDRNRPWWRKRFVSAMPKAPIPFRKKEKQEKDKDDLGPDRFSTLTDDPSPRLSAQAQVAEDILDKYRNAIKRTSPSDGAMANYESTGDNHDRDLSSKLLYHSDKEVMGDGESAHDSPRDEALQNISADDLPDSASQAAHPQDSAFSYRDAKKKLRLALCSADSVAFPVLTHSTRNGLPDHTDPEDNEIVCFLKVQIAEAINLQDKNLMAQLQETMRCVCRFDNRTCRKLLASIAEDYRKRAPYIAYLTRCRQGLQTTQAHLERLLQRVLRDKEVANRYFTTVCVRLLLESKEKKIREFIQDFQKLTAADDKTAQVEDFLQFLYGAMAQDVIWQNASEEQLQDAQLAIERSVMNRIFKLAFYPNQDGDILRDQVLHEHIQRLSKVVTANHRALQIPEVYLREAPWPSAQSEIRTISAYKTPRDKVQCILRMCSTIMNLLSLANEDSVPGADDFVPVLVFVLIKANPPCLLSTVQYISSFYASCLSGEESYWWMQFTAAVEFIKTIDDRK
# Chain of UniProt P48507 (P48507 whole entry, looked up): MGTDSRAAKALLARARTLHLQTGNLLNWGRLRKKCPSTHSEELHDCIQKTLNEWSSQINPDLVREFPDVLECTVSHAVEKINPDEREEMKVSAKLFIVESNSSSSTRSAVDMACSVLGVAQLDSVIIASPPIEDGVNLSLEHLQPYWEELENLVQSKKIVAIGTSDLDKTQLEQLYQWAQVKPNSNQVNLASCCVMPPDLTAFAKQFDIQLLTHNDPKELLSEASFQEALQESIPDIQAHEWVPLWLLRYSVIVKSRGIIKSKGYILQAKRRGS
# Chain of UniProt Q8TD30 (Q8TD30 whole entry, looked up): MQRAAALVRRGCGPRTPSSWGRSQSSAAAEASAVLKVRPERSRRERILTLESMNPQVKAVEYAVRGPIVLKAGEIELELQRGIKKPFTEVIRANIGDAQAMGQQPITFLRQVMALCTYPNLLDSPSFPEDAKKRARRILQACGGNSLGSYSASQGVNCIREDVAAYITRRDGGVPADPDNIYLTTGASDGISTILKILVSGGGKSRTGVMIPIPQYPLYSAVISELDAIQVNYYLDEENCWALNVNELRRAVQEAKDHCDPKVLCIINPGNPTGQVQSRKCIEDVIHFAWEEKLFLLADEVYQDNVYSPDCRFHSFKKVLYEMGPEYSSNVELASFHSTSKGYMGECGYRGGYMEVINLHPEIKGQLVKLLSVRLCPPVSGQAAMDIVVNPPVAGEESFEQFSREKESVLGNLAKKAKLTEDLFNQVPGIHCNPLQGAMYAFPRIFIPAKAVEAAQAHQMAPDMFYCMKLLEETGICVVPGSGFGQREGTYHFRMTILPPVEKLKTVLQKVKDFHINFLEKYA
# Chain of UniProt P04406 (P04406 whole entry, looked up): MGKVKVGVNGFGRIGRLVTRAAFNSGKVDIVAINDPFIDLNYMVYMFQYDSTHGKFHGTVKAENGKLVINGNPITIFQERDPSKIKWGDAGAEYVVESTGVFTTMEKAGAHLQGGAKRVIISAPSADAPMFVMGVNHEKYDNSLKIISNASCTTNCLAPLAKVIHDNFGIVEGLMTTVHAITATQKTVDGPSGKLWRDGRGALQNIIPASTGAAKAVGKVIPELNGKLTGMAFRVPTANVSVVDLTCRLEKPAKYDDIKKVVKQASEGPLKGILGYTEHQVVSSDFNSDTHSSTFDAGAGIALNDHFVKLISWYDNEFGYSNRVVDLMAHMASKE
# Chain of UniProt P50148 (P50148 whole entry, looked up): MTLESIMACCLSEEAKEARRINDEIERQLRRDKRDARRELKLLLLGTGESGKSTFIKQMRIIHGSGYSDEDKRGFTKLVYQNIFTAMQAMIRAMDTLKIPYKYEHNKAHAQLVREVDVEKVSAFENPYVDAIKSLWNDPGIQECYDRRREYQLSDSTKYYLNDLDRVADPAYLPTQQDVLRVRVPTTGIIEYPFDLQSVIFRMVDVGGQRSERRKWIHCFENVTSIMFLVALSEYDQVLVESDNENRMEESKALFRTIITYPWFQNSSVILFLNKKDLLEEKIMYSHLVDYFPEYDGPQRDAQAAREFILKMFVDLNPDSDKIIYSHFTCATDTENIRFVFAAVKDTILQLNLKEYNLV
# Chain of UniProt P51858 (P51858 whole entry, looked up): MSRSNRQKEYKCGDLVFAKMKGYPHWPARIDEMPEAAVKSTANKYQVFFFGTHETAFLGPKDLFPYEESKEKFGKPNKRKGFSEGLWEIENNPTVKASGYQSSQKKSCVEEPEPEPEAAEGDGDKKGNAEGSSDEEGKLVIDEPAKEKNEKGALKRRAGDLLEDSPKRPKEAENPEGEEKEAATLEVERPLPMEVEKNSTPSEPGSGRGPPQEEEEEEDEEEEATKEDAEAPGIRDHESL
row,Target,probe-labelled cysteine peptide fold change
1,GDI2_P50395_302_VICILSHPIK (UniProt P50395),-0.0268
2,GSDMD_P57764_268_CLHNFLTDGVPAEGAFTEDFQGLRAEVETISK (UniProt P57764),0.377
3,GPATCH8_Q9UKJ3_795_HKGELPPSSCQR (UniProt Q9UKJ3),-0.186
4,HGD_Q93099_180_MLVQPNEICVIQR (UniProt Q93099),0.479
5,GSTCD_Q8NEC7_571_EHMILCR (UniProt Q8NEC7),0.0436
6,HARS_P12081_379_KVPCVGLSIGVER (UniProt P12081),-0.0416
7,GTF3C3_Q9Y5Q9_810_GPCQESFYNLGR (UniProt Q9Y5Q9),0.136
8,HK2_P52789_133_GSGTQLFDHIAECLANFMDK (UniProt P52789),0.165
9,HNRNPA3_P51991_64_WGTLTDCVVMRDPQTKR (UniProt P51991),-0.717
10,HADHA_P40939_97+110_PGCFIAGADINMLAACK (UniProt P40939),-0.0879
11,HADHA_P40939_349_ALMGLYHGQVLCKK (UniProt P40939),-0.452
12,HNRNPAB_Q99729_224_KFHTVSGSKCEIK (UniProt Q99729),-0.654
13,HSPBP1_Q9NZL4_269_GTLCSMGMVQQLVALVR (UniProt Q9NZL4),0.0217
14,GNAQ_P50148_144_SLWNDPGIQECYDR (UniProt P50148),-0.0686
15,HAT1_O14929_168_ADMTCR (UniProt O14929),0.0223
16,HSPA2_P54652_191_GCAGGEK (UniProt P54652),-0.0761
17,HADH_Q16836_211_ALGKHPVSCK (UniProt Q16836),-0.647
18,HDGF_P51858_108_KSCVEEPEPEPEAAEGDGDKK (UniProt P51858),-0.541
19,HPCAL1_P37235_185_LLQCDPSSASQF<|>HPCA_P84074_185_LLQCDPSSASQF (UniProt P84074+P37235),0.00885
20,GTF2B_Q00403_37_AGDMICPECGLVVGDR (UniProt Q00403),0.000693

row,Target,probe-labelled cysteine peptide fold change
1,HMGCL_P35914_141_NINCSIEESFQR (UniProt P35914),0.0699
2,H2AFY_O75367_276_FVIHCNSPVWGADKCEELLEK (UniProt O75367),-0.321
3,GMPS_P49915_456_VICAEEPYICK (UniProt P49915),0.0291
4,GEMIN4_P57678_210_LRSDPDACPTMPLLAMLLR (UniProt P57678),-0.252
5,GAPVD1_Q14C86_293_TLSCVDRLEVGEVR (UniProt Q14C86),0.185
6,GALNT1_Q10472_482_TDDLCLDVSK (UniProt Q10472),0.0604
7,GART_P22102_941_GSNAHEQALETGVTVTGCTVHFVAEDVDAGQIILQEAVPVKR (UniProt P22102),-0.0918
8,GNAI2_P04899_287_ITHSPLTICFPEYTGANKYDEAASYIQSK (UniProt P04899),-0.134
9,GART_P22102_93_SAGVQCFGPTAEAAQLESSK (UniProt P22102),0.0151
10,GCLC_P48506_295_GYVSDIDCR (UniProt P48506),0.0316
11,GPT2_Q8TD30_281_CIEDVIHFAWEEK (UniProt Q8TD30),0.213
12,GTPBP1_O00178_515_YQAMVHCGSIR (UniProt O00178),-0.0472
13,GCLM_P48507_72_EFPDVLECTVSHAVEK (UniProt P48507),0.0379
14,GCN1_Q92616_2136_LGTPDEQLEMANCQAVILSVEDDTGHR (UniProt Q92616),0.097
15,GAPDH_P04406_247_VPTANVSVVDLTCRLEK (UniProt P04406),-0.778
16,HSPA4_P34932_213_NVVFVDMGHSAYQVSVCAFNR (UniProt P34932),0.1
17,HSPA14_Q0VDF9_394_ENLLVEDSLMIECSAR (UniProt Q0VDF9),-0.368
18,GATM_P50440_131_KAVAEIEEMCNILK (UniProt P50440),-0.271
19,HNRNPM_P52272_676_DKFNECGHVLYADIK (UniProt P52272),-0.633

# Same assay, conditions: 50 µM; THP-1; incubation time: 4 h
row,Target,probe-labelled cysteine peptide fold change
1,GDI2_P50395_302_VICILSHPIK (UniProt P50395),-0.00641
2,GSDMD_P57764_268_CLHNFLTDGVPAEGAFTEDFQGLRAEVETISK (UniProt P57764),0.487
3,GPATCH8_Q9UKJ3_795_HKGELPPSSCQR (UniProt Q9UKJ3),-0.0452
4,HGD_Q93099_180_MLVQPNEICVIQR (UniProt Q93099),0.382
5,GSTCD_Q8NEC7_571_EHMILCR (UniProt Q8NEC7),0.126
6,HARS_P12081_379_KVPCVGLSIGVER (UniProt P12081),-0.0375
7,GTF3C3_Q9Y5Q9_810_GPCQESFYNLGR (UniProt Q9Y5Q9),0.284
8,HK2_P52789_133_GSGTQLFDHIAECLANFMDK (UniProt P52789),-0.083
9,HNRNPA3_P51991_64_WGTLTDCVVMRDPQTKR (UniProt P51991),-0.524
10,HADHA_P40939_97+110_PGCFIAGADINMLAACK (UniProt P40939),0.186
11,HADHA_P40939_349_ALMGLYHGQVLCKK (UniProt P40939),-0.365
12,HNRNPAB_Q99729_224_KFHTVSGSKCEIK (UniProt Q99729),-0.0882
13,HSPBP1_Q9NZL4_269_GTLCSMGMVQQLVALVR (UniProt Q9NZL4),0.156
14,GNAQ_P50148_144_SLWNDPGIQECYDR (UniProt P50148),-0.0854
15,HAT1_O14929_168_ADMTCR (UniProt O14929),0.0285
16,HSPA2_P54652_191_GCAGGEK (UniProt P54652),-0.123
17,HADH_Q16836_211_ALGKHPVSCK (UniProt Q16836),-0.601
18,HDGF_P51858_108_KSCVEEPEPEPEAAEGDGDKK (UniProt P51858),-0.677
19,HPCAL1_P37235_185_LLQCDPSSASQF<|>HPCA_P84074_185_LLQCDPSSASQF (UniProt P84074+P37235),-0.0604
20,GTF2B_Q00403_37_AGDMICPECGLVVGDR (UniProt Q00403),0.073

row,Target,probe-labelled cysteine peptide fold change
1,HMGCL_P35914_141_NINCSIEESFQR (UniProt P35914),0.161
2,H2AFY_O75367_276_FVIHCNSPVWGADKCEELLEK (UniProt O75367),-0.0894
3,GMPS_P49915_456_VICAEEPYICK (UniProt P49915),0.0222
4,GEMIN4_P57678_210_LRSDPDACPTMPLLAMLLR (UniProt P57678),-0.0506
5,GAPVD1_Q14C86_293_TLSCVDRLEVGEVR (UniProt Q14C86),0.128
6,GALNT1_Q10472_482_TDDLCLDVSK (UniProt Q10472),0.00641
7,GART_P22102_941_GSNAHEQALETGVTVTGCTVHFVAEDVDAGQIILQEAVPVKR (UniProt P22102),0.156
8,GNAI2_P04899_287_ITHSPLTICFPEYTGANKYDEAASYIQSK (UniProt P04899),-0.103
9,GART_P22102_93_SAGVQCFGPTAEAAQLESSK (UniProt P22102),-0.0827
10,GCLC_P48506_295_GYVSDIDCR (UniProt P48506),0.199
11,GPT2_Q8TD30_281_CIEDVIHFAWEEK (UniProt Q8TD30),0.0432
12,GTPBP1_O00178_515_YQAMVHCGSIR (UniProt O00178),0.0726
13,GCLM_P48507_72_EFPDVLECTVSHAVEK (UniProt P48507),0.0286
14,GCN1_Q92616_2136_LGTPDEQLEMANCQAVILSVEDDTGHR (UniProt Q92616),-0.0335
15,GAPDH_P04406_247_VPTANVSVVDLTCRLEK (UniProt P04406),-0.389
16,HSPA4_P34932_213_NVVFVDMGHSAYQVSVCAFNR (UniProt P34932),0.0909
17,HSPA14_Q0VDF9_394_ENLLVEDSLMIECSAR (UniProt Q0VDF9),-0.17
18,GATM_P50440_131_KAVAEIEEMCNILK (UniProt P50440),-0.2
19,HNRNPM_P52272_676_DKFNECGHVLYADIK (UniProt P52272),-0.474
